Experimental findings from PubChem BioAssay (EPA / NIEHS) are described below.

Experiment [1] is described as follows: BSK_4H_Eotaxin3: BioMAP Diversity Plus: 4H Assay for Eotaxin 3 Biomarker Activity (AID 2283000).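 Also: CCL26 protein level quantified by ELISA in parallel with SRB cytotoxicity check.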 The note with it: primary human endothelial cells (HUVEC); actives raise or lower the signal. Put shortly:
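HUVEC, 24 h post-dose, ELISA for Eotaxin-3/CCL26. Gain or loss of signal fitted bidirectionally vs DMSO baseline.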

The target in experiment [2] is human Peroxisome Proliferator-activated Receptor alpha (PPARa), PPARA (gene 5465) (UniProt Q07869). Briefly: ATG_PPARa_TRANS: Attagene TRANS-FACTORIAL HepG2 Assay for human Peroxisome Proliferator-activated Receptor alpha (PPARa) (AID 2283001; active = hit-call score of the fitted dose curve at least 0.9, where 1 is the maximum;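 as to AC50: potency for gain of reporter signal over DMSO so agonist or activator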). Put shortly: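 Gain-of-signal endpoint: reporter mRNA induction relative to DMSO, detected by fluorescent RT-PCR and capillary electrophoresis. HepG2 cells transiently carried GAL4-UAS-driven reporter units plus NR-Gal4 fusion; exposure lasted 24 h.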
Sequence of human Peroxisome Proliferator-activated Receptor alpha (PPARa), PPARA (gene 5465) (Q07869 whole entry, looked up, the tested form may be a part): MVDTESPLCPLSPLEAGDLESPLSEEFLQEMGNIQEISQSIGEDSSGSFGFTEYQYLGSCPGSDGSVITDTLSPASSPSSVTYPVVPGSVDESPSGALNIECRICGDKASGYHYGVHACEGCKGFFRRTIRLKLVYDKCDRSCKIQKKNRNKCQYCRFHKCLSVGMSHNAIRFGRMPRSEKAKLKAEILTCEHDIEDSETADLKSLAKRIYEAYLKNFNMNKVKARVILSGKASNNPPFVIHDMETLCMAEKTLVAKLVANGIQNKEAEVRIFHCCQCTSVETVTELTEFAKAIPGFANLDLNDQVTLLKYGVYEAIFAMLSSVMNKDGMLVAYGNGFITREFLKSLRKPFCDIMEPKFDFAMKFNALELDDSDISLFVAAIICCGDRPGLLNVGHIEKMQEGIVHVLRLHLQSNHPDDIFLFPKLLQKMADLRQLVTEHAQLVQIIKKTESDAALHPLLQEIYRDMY

For experiment [3], the target named is human Retinoic Acid Receptor beta (RARb), RARB (gene 5915) (UniProt P10826). Briefly: ATG_RARb_TRANS: Attagene TRANS-FACTORIAL HepG2 Assay for human Retinoic Acid Receptor beta (AID 2283004; active = hit-call score of the fitted dose curve at least 0.9, where 1 is the maximum). Put shortly: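 HepG2 cells transiently transfected with multiplexed GAL4-UAS reporter units expressing chimeric NR–Gal4 fusions; 24 h compound exposure. Reporter mRNA quantified by RT-PCR, 6-FAM labelling, HpaI digestion and capillary electrophoresis; gain-of-signal fitted against DMSO baseline.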
Sequence of human Retinoic Acid Receptor beta (RARb), RARB (gene 5915) (P10826 whole entry, looked up, the tested form may be a part): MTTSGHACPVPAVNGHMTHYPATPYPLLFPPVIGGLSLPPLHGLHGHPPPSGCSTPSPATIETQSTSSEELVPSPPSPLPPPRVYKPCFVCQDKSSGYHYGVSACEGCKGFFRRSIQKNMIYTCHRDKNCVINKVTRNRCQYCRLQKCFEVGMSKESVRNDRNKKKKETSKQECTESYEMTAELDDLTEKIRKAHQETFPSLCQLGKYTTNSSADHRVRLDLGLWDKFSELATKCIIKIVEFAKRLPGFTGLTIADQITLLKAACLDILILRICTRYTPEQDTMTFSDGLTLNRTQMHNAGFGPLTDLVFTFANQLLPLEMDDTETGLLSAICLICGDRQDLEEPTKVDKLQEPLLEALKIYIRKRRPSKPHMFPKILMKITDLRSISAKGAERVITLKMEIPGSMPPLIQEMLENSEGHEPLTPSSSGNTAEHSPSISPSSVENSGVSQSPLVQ

Experiment [4] concerns the target Retinoic acid receptor alpha (Homo sapiens) (UniProt P10276). The experiment can be described thus: ATG_RARa_TRANS: Attagene TRANS-FACTORIAL HepG2 Assay for human Retinoic Acid Receptor alpha (RARa) (AID 2283005; active = hit-call score of the fitted dose curve at least 0.9, where 1 is the maximum). The gist of the method: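 HepG2 cells transiently transfected with multiple reporter units expressing chimeric RARα-GAL4 fusion, with GAL4-UAS-driven reporters. After 24 h compound exposure, reporter mRNA induction quantified by RT-PCR and capillary electrophoresis with fluorescent labeling; gain-of-signal fitted relative to DMSO control.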

Experiment [5] has as its target Nuclear receptor subfamily 1 group I member 2 (Homo sapiens) (UniProt O75469). The experiment can be described thus: ATG_PXR_TRANS: Attagene TRANS-FACTORIAL HepG2 Assay for human Pregnane X Receptor (PXR) (AID 2283008; active = hit-call score of the fitted dose curve at least 0.9, where 1 is the maximum). Put shortly: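 Fluorescence intensity of FAM-labelled, HpaI-digested reporter amplicons, separated by capillary electrophoresis, quantifies induction. HepG2 cells with PXR-Gal4 trans-reporter system were exposed 24 h; DMSO defines baseline.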

In experiment [6] the target is human Retinoic Acid Receptor gamma (RARg), RARG (gene 5916) (UniProt P13631). Briefly: ATG_RARg_TRANS: Attagene TRANS-FACTORIAL HepG2 Assay for human Retinoic Acid Receptor gamma (RARg) (AID 2283009; active = hit-call score of the fitted dose curve at least 0.9, where 1 is the maximum). Put shortly:
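Transient transfection of HepG2 with multi-reporter constructs, then 24 h chemical treatment. Total RNA isolated, reverse-transcribed, PCR-amplified, fluorescently labelled and resolved by capillary electrophoresis; activity scored as mRNA induction versus DMSO.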

In experiment [7] the target is Retinoic acid receptor RXR-alpha (Homo sapiens) (UniProt P19793). Briefly: ATG_RXRa_TRANS: Attagene TRANS-FACTORIAL HepG2 Assay for human Retinoid X Receptor alpha (RXRa) (AID 2283012; active = hit-call score of the fitted dose curve at least 0.9, where 1 is the maximum). The gist of the method: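 Transient transfection of human HepG2 with multiple GAL4-UAS reporter constructs; 24 h compound exposure; total RNA isolated, reverse-transcribed, PCR-amplified, 6-FAM labelled, HpaI-cut, resolved by capillary electrophoresis. Positive-direction fit versus DMSO.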
Sequence of Retinoic acid receptor RXR-alpha (Homo sapiens) (P19793 whole entry, looked up, the tested form may be a part): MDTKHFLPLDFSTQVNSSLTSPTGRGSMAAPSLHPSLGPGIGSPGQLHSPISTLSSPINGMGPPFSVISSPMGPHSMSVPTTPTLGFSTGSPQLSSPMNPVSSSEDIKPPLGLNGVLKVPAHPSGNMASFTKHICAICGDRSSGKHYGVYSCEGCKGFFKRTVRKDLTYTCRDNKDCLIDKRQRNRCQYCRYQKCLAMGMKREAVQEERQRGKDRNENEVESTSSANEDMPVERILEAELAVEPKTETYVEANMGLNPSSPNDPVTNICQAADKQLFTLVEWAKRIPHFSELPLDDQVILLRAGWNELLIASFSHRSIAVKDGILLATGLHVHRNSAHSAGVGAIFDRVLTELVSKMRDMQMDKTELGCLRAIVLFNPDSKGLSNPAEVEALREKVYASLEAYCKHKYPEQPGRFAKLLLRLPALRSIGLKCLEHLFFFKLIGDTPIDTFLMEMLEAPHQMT

For experiment [8], the target named is human Retinoid X Receptor beta (RXRb), RXRB (gene 6257) (UniProt P28702). The experiment can be described thus: ATG_RXRb_TRANS: Attagene TRANS-FACTORIAL HepG2 Assay for human Retinoid X Receptor beta (RXRb) (AID 2283013; active = hit-call score of the fitted dose curve at least 0.9, where 1 is the maximum). The gist of the method: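 Transfect HepG2 with GAL4-UAS multi-reporter constructs (chimeric NR-Gal4, TRANS format); dose compound 24 h; isolate RNA, RT-PCR, FAM primer extension, HpaI digest; quantify by capillary electrophoresis; positive direction vs DMSO.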

Read-out in experiment [9]: E-selectin (Homo sapiens) (UniProt P16581)
The experiment can be described thus: BSK_3C_Eselectin: BioMAP Diversity Plus: 3C Assay for Eselectin Biomarker Activity (AID 2283015).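 Also: cell surface E-selectin protein quantified by ELISA 24 h after dosing.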 As to conditions: primary human endothelial cells (HUVEC); actives raise or lower the signal. Put shortly:
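Primary human umbilical vein endothelial cells (3C system) were dosed with chemical and cell-surface E-selectin measured by ELISA 24 h later. Bidirectional curve fitting used DMSO as negative control and baseline.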

Read-out in experiment [10]: Monocyte Chemoattractant Protein-1 (MCP1), CCL2 (gene 6347)
The experiment can be described thus: BSK_3C_MCP1: BioMAP Diversity Plus: 3C Assay for Monocyte Chemoattractant Protein-1 (MCP1) Biomarker Activity (AID 2283017). As to conditions: primary human endothelial cells (HUVEC); actives raise or lower the signal. The gist of the method:
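Primary human umbilical vein endothelial cells (3C system) were exposed to test chemical for 24 h, after which MCP-1 was quantified by ELISA. Activity was fitted bidirectionally against DMSO as negative control and baseline.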

Read-out in experiment [11]: Monocyte Chemoattractant Protein-1 (MCP1), CCL2 (gene 6347)
Briefly: BSK_4H_MCP1: BioMAP Diversity Plus: 4H Assay for Monocyte Chemoattractant Protein-1 (MCP1) Biomarker Activity (AID 2283018). The note with it: primary human endothelial cells (HUVEC); actives raise or lower the signal. Put shortly: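 ELISA read-out of MCP-1 from human vascular endothelial primary cells taken at 24 hours after compound exposure. Activity was fitted in both directions relative to DMSO, which served as negative control.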

Read-out in experiment [12]: Human Leukocyte Antigen - DR isotype (HLADR), HLA-DRA (gene 3122)
The experiment can be described thus: BSK_3C_HLADR: BioMAP Diversity Plus: 3C Assay for Human Leukocyte Antigen - DR isotype (HLADR) Biomarker Activity (AID 2283019). As to conditions: primary human endothelial cells (HUVEC); actives raise or lower the signal. The gist of the method: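 Primary human umbilical vein endothelial cells (3C system) were dosed with compound and cell-surface HLA-DR was quantified by ELISA at 24 h. Activity was fitted bidirectionally against DMSO as negative control and baseline.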

Read-out in experiment [13]: Interleukin-8 (IL8), CXCL8 (gene 3576)
Briefly: BSK_3C_IL8: BioMAP Diversity Plus: 3C Assay for Interleukin-8 (IL8) Biomarker Activity (AID 2283020). As to conditions: primary human endothelial cells (HUVEC); actives raise or lower the signal. The gist of the method: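 ELISA read-out of IL-8 from human umbilical vein endothelium, measured 24 h after chemical dosing. Activity is expressed relative to DMSO negative control, with both increases and decreases fitted.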

The target in experiment [14] is Peroxisome proliferator-activated receptor gamma (Homo sapiens) (UniProt P37231). The experiment can be described thus: ATG_PPARg_TRANS: Attagene TRANS-FACTORIAL HepG2 Assay for human Peroxisome Proliferator-activated Receptor-gamma (PPARg) (AID 2283007; active = hit-call score of the fitted dose curve at least 0.9, where 1 is the maximum). The gist of the method:
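Read-out: reporter mRNA induction, detected by fluorescence after RT-PCR and capillary electrophoresis. Transiently transfected human HepG2 liver cells carrying a chimeric NR-Gal4 construct were dosed for 24 h; activity was fitted upward relative to DMSO.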

For experiment [15], the target named is human RAR-related Orphan Receptor beta (RORb), RORB (gene 6096) (UniProt Q92753). Briefly: ATG_RORb_TRANS: Attagene TRANS-FACTORIAL HepG2 Assay for human RAR-related Orphan Receptor beta (RORb) (AID 2283010; active = hit-call score of the fitted dose curve at least 0.9, where 1 is the maximum). The gist of the method:
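Readout is reporter-gene mRNA induction, detected as fluorescence after RT-PCR and capillary electrophoresis, fitted for gain of signal against DMSO controls. Transiently transfected HepG2 liver cells carrying GAL4-UAS reporter constructs were treated for 24 hours.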

Experiment [16] deals with human RAR-related Orphan Receptor gamma (RORg), RORC (gene 6097) (UniProt P51449). The experiment can be described thus: ATG_RORg_TRANS: Attagene TRANS-FACTORIAL HepG2 Assay for human RAR-related Orphan Receptor gamma (RORg) (AID 2283011; active = hit-call score of the fitted dose curve at least 0.9, where 1 is the maximum). Put shortly: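 Readout: reporter transcript induction (RT-PCR, fluorescent primer extension, capillary electrophoresis) after 24 h compound exposure of transiently transfected HepG2 cells carrying a RORg-Gal4 chimera and GAL4-UAS reporters; DMSO served as baseline, with increasing signal fitted.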
Sequence of human RAR-related Orphan Receptor gamma (RORg), RORC (gene 6097) (P51449 whole entry, looked up, the tested form may be a part): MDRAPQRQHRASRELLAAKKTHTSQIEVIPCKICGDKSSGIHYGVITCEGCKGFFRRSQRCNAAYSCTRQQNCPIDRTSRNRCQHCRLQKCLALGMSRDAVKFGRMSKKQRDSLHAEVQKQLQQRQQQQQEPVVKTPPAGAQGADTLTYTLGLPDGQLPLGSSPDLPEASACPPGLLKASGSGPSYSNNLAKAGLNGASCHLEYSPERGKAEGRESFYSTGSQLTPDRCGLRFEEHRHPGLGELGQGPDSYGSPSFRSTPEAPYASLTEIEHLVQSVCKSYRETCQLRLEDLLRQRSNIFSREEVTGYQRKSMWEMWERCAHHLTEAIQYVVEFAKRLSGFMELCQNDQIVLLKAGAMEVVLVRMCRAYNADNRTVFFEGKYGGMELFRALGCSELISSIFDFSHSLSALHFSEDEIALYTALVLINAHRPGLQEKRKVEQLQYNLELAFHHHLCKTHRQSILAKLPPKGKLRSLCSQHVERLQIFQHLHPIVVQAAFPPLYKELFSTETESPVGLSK

Read-out in experiment [17]: Interleukin-1 alpha (IL1a), IL1A (gene 3552)
The experiment can be described thus: BSK_BE3C_IL1a: BioMAP Diversity Plus: BE3C Assay for Interleukin-1 alpha (IL1a) Biomarker Activity (AID 2283016). As to conditions: primary human bronchial epithelial cells; actives raise or lower the signal. Put shortly:
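BE3C primary human bronchial epithelium; cpd 24 h; IL-1a by ELISA; bidirectional fit vs DMSO; parallel SRB (0.1% SRB, 10% TCA fix, 560 nm) for cytotoxicity.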

Read-out in experiment [18]: Intercellular Adhesion Molecule 1 (ICAM1), ICAM1 (gene 3383)
Briefly: BSK_3C_ICAM1: BioMAP Diversity Plus: 3C Assay for Intercellular Adhesion Molecule 1 (ICAM1) Biomarker Activity (AID 2283003). The note with it: primary human endothelial cells (HUVEC); actives raise or lower the signal. The gist of the method:
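ICAM-1 levels measured by ELISA after HUVEC cultures in the 3C system had been dosed for 24 h. Gain or loss of signal relative to DMSO was fitted in both directions.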

Experiment [19] in a line: BSK_3C_Proliferation: Cell Proliferation Assessment in the BioMAP Diversity Plus: 3C Assay (AID 2283006).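 As to AC50: potency may reflect either rise or fall in cell number versus DMSO.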 The note with it: primary human endothelial cells (HUVEC). The gist of the method:
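Read-out is total protein by SRB absorbance at 560 nm, taken as a proxy for relative cell number. Primary human umbilical vein endothelium cultured below confluence was dosed for 48 h, TCA-fixed and SRB-stained; curves were fitted bidirectionally versus DMSO.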

Results filed as inconclusive are left out. Activity calls are given as the source filed them. The calls were made as follows, unless noted: active = hit-call score of the fitted dose curve at least 0.9, where 1 is the maximum; inactive = score below 0.9.

Sequence of human RAR-related Orphan Receptor beta (RORb), RORB (gene 6096) (Q92753 whole entry, looked up, the tested form may be a part): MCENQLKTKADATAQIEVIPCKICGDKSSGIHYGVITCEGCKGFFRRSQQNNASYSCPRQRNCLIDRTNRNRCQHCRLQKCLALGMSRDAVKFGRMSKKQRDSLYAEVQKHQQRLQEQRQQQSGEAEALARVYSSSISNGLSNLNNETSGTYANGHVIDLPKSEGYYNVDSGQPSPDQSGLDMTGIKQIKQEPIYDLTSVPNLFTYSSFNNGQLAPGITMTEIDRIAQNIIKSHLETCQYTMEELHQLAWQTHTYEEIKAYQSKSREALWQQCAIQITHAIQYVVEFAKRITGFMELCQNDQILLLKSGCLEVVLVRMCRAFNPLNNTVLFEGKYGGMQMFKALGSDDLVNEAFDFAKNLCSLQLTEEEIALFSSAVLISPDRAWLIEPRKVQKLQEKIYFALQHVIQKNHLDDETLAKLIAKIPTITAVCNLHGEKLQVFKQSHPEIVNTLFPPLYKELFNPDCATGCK
Sequence of human Retinoic Acid Receptor gamma (RARg), RARG (gene 5916) (P13631 whole entry, looked up): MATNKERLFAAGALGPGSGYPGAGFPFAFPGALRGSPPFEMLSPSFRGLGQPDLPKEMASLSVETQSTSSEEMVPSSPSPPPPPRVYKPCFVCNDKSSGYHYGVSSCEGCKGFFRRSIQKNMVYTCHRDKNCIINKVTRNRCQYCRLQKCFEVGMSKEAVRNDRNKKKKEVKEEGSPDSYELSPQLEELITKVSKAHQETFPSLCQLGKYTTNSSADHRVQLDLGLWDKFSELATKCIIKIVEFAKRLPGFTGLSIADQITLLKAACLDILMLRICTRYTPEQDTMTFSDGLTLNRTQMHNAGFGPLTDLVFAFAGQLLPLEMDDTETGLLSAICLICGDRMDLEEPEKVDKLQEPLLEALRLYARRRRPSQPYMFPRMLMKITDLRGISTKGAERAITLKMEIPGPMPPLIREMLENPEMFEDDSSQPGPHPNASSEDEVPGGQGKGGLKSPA
Sequence of Nuclear receptor subfamily 1 group I member 2 (Homo sapiens) (O75469 whole entry, looked up, the tested form may be a part): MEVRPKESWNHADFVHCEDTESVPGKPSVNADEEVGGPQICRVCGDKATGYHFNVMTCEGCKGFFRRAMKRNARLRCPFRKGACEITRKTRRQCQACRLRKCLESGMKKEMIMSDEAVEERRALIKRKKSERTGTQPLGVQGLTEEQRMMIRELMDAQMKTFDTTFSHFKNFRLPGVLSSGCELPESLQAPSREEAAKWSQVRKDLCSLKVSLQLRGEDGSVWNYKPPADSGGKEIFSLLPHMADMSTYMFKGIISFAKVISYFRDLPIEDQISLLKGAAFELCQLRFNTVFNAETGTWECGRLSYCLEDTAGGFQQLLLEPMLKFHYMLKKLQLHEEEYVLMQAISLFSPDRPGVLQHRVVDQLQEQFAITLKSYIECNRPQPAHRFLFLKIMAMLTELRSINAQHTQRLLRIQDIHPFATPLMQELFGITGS
Sequence of Retinoic acid receptor alpha (Homo sapiens) (P10276 whole entry, looked up, the tested form may be a part): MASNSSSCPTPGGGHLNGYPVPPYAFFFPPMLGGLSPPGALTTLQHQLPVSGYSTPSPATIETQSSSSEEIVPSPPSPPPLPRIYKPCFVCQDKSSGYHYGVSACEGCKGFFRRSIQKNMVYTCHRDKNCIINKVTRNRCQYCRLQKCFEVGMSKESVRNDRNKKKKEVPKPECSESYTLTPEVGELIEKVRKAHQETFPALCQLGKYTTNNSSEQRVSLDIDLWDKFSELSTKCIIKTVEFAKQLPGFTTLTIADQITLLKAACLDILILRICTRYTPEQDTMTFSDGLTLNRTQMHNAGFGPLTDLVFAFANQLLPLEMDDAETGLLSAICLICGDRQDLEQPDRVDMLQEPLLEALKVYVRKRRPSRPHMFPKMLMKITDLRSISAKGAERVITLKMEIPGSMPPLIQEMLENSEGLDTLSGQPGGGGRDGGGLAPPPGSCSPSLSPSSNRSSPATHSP
Sequence of Peroxisome proliferator-activated receptor gamma (Homo sapiens) (P37231 whole entry, looked up, the tested form may be a part): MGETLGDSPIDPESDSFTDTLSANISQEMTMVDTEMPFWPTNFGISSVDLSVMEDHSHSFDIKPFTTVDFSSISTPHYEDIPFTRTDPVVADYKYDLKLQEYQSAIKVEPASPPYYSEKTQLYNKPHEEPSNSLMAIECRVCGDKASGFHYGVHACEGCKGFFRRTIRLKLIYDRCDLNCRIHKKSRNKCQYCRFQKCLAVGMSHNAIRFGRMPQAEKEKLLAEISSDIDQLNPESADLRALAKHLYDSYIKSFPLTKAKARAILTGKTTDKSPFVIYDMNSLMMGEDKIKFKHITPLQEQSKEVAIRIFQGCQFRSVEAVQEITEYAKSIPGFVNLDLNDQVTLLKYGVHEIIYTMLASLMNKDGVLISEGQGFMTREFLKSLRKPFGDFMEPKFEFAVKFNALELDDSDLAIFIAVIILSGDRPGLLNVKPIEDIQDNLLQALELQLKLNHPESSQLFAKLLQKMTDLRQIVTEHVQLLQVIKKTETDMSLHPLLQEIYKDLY
Sequence of E-selectin (Homo sapiens) (P16581 whole entry, looked up): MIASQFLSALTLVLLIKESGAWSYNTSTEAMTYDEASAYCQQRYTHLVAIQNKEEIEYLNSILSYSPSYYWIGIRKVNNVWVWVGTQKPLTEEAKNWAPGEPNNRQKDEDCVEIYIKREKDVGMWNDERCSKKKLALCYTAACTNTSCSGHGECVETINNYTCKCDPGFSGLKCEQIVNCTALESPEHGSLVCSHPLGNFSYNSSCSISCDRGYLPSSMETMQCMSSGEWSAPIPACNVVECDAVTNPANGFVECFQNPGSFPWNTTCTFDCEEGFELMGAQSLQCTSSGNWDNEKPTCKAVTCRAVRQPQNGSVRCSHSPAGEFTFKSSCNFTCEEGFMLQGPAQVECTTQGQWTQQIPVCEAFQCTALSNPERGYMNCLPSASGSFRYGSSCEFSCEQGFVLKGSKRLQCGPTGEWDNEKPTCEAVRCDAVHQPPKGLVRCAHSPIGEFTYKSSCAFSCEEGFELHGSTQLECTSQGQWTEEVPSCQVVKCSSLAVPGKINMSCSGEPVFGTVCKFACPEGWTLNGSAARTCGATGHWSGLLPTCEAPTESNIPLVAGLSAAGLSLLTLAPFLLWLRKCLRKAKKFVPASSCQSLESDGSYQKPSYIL

As to `COc1cc(Cl)c(OC)cc1Cl`, the outcome in experiment [1], in [2], in experiment [3], in experiment [4], in experiment [5] and in experiment [6] was inactive. Also, the result in experiment [7], in experiment [8], in experiment [9], in experiment [10], in experiment [11] and in experiment [12] was inactive. In addition, in experiment [13], the outcome was inactive.

For `Cc1cnc(C2=NC(C)(C(C)C)C(=O)N2)c(C(=O)O)c1` (stereo not drawn), the outcome in experiment [1], in experiment [2], in experiment [4], in experiment [14], in experiment [6] and in [15] was inactive. In addition, the result in experiment [16], in experiment [7], in experiment [8], in [9], in experiment [17] and in [10] was inactive. Besides, the outcome in experiment [11], in [12] and in experiment [13] was inactive. For the same compound, the AC50 in experiment [5] was 50 µM (active).

For the compound `Clc1cccc(C(Cl)(Cl)Cl)n1`, the result in experiment [1], in [2], in [18], in experiment [14], in experiment [5] and in [16] was inactive. Moreover, the call in experiment [7], in experiment [8], in experiment [9], in experiment [10], in [11] and in experiment [12] was inactive. Further, the result in experiment [13] was inactive.

For `COP(=O)(OC)O/C(C)=C/C(=O)N(C)C`, the result in [1], in experiment [2], in [19], in experiment [14], in experiment [5] and in experiment [6] was inactive. Further, the outcome in experiment [15], in experiment [16], in experiment [9], in [10], in [11] and in [12] was inactive. Besides, the result in experiment [13] was inactive.

For `CCOc1nc(F)cc2nc(S(=O)(=O)Nc3c(Cl)cccc3Cl)nn12`, the outcome in experiment [1], in [2], in experiment [18], in experiment [19], in experiment [5] and in experiment [16] was inactive. Further, the call in experiment [7], in [8], in experiment [9], in experiment [11], in [12] and in experiment [13] was inactive. The AC50 in experiment [14] was 24.6 µM (active); in experiment [10], 33.2 µM (active).

Turning to `CCN(CC)c1nc(C)cc(OP(=S)(OC)OC)n1`, the outcome in experiment [1], in [2], in experiment [3], in [4], in experiment [6] and in experiment [16] was inactive. Also, the outcome in experiment [9], in experiment [10], in experiment [11], in experiment [12] and in [13] was inactive. For the same compound, the AC50 in [19] is 28.7 µM (active); in [5], 13.8 µM (active); in experiment [8], 33.7 µM (active).

As for `CCOC(=O)C(C)OC(=O)c1cc(Oc2ccc(C(F)(F)F)cc2Cl)ccc1[N+](=O)[O-]` (stereo not drawn), the result in [1], in experiment [18], in experiment [5], in experiment [6], in experiment [8] and in experiment [9] was inactive. The outcome in [17] and in experiment [13] was inactive. The AC50 is 1.57 µM (active) in experiment [2]; 14.1 µM (active) in [14]; 10.6 µM (active) in [10]; 6.5 µM (active) in [11]; 3.97 µM (active) in [12].

As to `O=C1C2CC=CCC2C(=O)N1SC(Cl)(Cl)Cl` (stereo not drawn), the outcome in experiment [1], in [2], in experiment [4], in experiment [5], in experiment [15] and in experiment [7] was inactive. In addition, the call in experiment [8], in experiment [9], in [10], in [11] and in [13] was inactive. For the same compound, in [12], the AC50 is 36.7 µM (active).

Regarding `COCc1cnc(C2=NC(C)(C(C)C)C(=O)N2)c(C(=O)O)c1` (stereo not drawn), the result in [1], in [2], in experiment [3], in experiment [4], in experiment [19] and in [5] was inactive. The result in [6], in experiment [15], in experiment [7], in [8], in experiment [9] and in experiment [10] was inactive. Besides, the outcome in experiment [11], in experiment [12] and in [13] was inactive.

As a reminder, the AC50 is the concentration giving half of the maximal activity seen.
